In the library only some 21% were active in any assay of this set; here they are far more common.
SARS PLpro yeast: blocks SARS-CoV papain-like protease in a yeast assay. 0.19% of 330,000 active. S. cerevisiae expressing SARS-CoV PLpro, growth rescue. AID 485353. Potency, µM (series often up to 32.9 µM), without a hit: at the top dose activity, positive = growth rescue, hits mostly activators; note: potency is the fitted concentration of half-maximal effect; 0% is about no effect; nearly all actives have a fitted effect of over 55% in size
NS1 function inh: blocks influenza NS1 protein function; Potency, µM (series often up to 46.1 µM), for inactives: top-dose activity, positive = more growth; 0.4% of 270,000 active; AID 2326; note: potency is the fitted concentration of half-maximal effect; actives are rising curves; nearly all actives have a fitted effect of over 50% in size
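Compounds were scored for reversing the slow growth caused by influenza A NS1 in S. cerevisiae, measured by optical density at 600 nm. Assay medium contained 2% galactose at pH 6.0; NS1-free yeast of the same strain were the positive control.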
Pf growth 96h: P. falciparum growth inhibition at 96 hours | 6.9% of 320,000 active | Potency, µM (series often up to 28.7 µM), for inactives: top-dose activity change, negative = inhibition, usual class: inhibitors | P. falciparum luciferase reporter growth, 96 h | AID 504834; active = well fitted inhibition curve with a large enough effect; inconclusive = small, poorly fitted or top-dose-only effect, or another doubt; inactive = no such curve, though single readings can be large or run the other way; note: potency is the fitted concentration of half-maximal effect; % is set by controls: 0 for no effect and ±100 for the full control effect
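Infected RBCs, 2% Hct / 0.05% parasitemia final; luciferase-reporter P. falciparum; cpd 96 h, 37 C, 5% CO2; luciferase detection reagent; luminescence.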
Shiga inhibitor: Shiga toxin inhibition; Vero cells, Shiga toxin protein synthesis inhibition reporter; inhibition, % at 38.7 µM; 9.2% of 290,000 active; in the data active = inhibition mostly above about 28%, no sharp cut-off; inactive = mostly below about 43%; note: 0% is about no effect
Pf growth 48h: P. falciparum growth inhibition at 48 hours (one generation). P. falciparum luciferase growth in erythrocytes, 48 h. Potency, µM (top dose mostly 28.7 µM), for inactives: at the top dose activity change, negative = inhibition, actives largely listed as inhibitors. 5.9% of 310,000 active; active = well fitted inhibition curve with a large enough effect; inconclusive = small, poorly fitted or top-dose-only effect, or another doubt; inactive = no such curve, though single readings can be large or run the other way; note: potency is the fitted concentration of half-maximal effect; % is set by controls: 0 for no effect and ±100 for the full control effect
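Firefly luciferase activity from engineered P. falciparum reports growth; inhibitors lower the luminescent signal. Cultures contained 2% hematocrit erythrocytes at 0.1% final parasitemia.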
Cycloheximide cs: counter-screen for Shiga toxin inhibitors: cycloheximide protein synthesis inhibition. cell reporter, cycloheximide protein synthesis inhibition counterscreen. max response, %. 12% of 300,000 active. AID 2314; in the data active = max response mostly above about 13%, no sharp cut-off; inactive = mostly below about 14%; note: read at 38.3 µM for the half of the compounds with a filed dose; 0% is about no effect
* = called active by the depositor. Unless noted, calls come from the whole dose curve.

For O=C(NCCc1c[nH]c2ccccc12)c1ccccc1 the results were SARS PLpro yeast -2.4%, NS1 function inh -7.0%, Pf growth 96h 97.0%, Shiga inhibitor 93.6*, Pf growth 48h 13.1% and Cycloheximide cs 38.8*.
`Cc1cccc(C(=O)N[C@H](C(=O)NCCc2ccc(Cl)cc2)C(C)C)c1` gave SARS PLpro yeast 7.0%, NS1 function inh 7.3%, Pf growth 96h 9.9%, Shiga inhibitor 21.0, Pf growth 48h 2.2% and Cycloheximide cs -4.0.
Cc1cccc(NC(=O)CN2CCN(C(=O)C3CCCO3)CC2)c1C (stereo not drawn) was read as SARS PLpro yeast -5.2%, NS1 function inh 15.3%, Pf growth 96h inconclusive, Shiga inhibitor -6.6, Pf growth 48h 22.7% and Cycloheximide cs -1.1.
`CCCN1C(=O)c2cc(C(=O)Nc3ccc(OC)cc3OC)ccc2C1Nc1ccc(OC)cc1OC` (stereo not drawn) gave SARS PLpro yeast -3.9%, Pf growth 96h inconclusive, Shiga inhibitor -4.4, Pf growth 48h inconclusive and Cycloheximide cs 6.1.
CCOc1ccc(S(=O)(=O)N(C)C2CCCCC2)cc1 was read as SARS PLpro yeast 8.0%, NS1 function inh -31.8%, Pf growth 96h 1.65µM*, Shiga inhibitor -8.9, Pf growth 48h 28.4% and Cycloheximide cs -1.1.
For COc1ccc(NC(=O)Cc2nc3ccccc3[nH]2)cc1 the results were SARS PLpro yeast 7.7%, NS1 function inh inconclusive, Pf growth 96h inconclusive, Shiga inhibitor -19.2, Pf growth 48h 11.7µM* and Cycloheximide cs -3.6.
Screening Cc1ccc(C2/C(=C(\O)c3ccc4c(c3)OCCO4)C(=O)C(=O)N2CC2CCCO2)cc1 (stereo not drawn) returned SARS PLpro yeast -3.9%, NS1 function inh 2.5%, Pf growth 96h inconclusive, Shiga inhibitor -7.7, Pf growth 48h 7.2% and Cycloheximide cs 4.8.
For Cc1ccsc1CN(C)CC(=O)NCC(=O)Nc1ccc(F)cc1 the results were SARS PLpro yeast 11.1%, Pf growth 96h inconclusive and Pf growth 48h inconclusive.
Screening C/C(=N\NC(=O)c1cc(C)[nH]n1)c1ccc(-c2ccccc2)cc1 returned SARS PLpro yeast 0.1%, NS1 function inh -9.3%, Pf growth 96h inconclusive, Shiga inhibitor 55.2*, Pf growth 48h inconclusive and Cycloheximide cs 8.6.
For COc1ccc(CCNC(=O)c2ccc3c(c2)OCO3)cc1 the results were SARS PLpro yeast 0.1%, NS1 function inh -11.4%, Pf growth 96h -2.5%, Shiga inhibitor 62.1, Pf growth 48h 32.4% and Cycloheximide cs 27.3*.
Screening CCOc1ccc(NC(=O)Nc2ccccc2C(N)=O)cc1 returned SARS PLpro yeast -3.7%, NS1 function inh -1.3%, Pf growth 96h 3.8%, Shiga inhibitor 45.8*, Pf growth 48h 12.3% and Cycloheximide cs 29.4*.
`COC(=O)[C@]1(C)N[C@H](CN(C)C(=O)C2CCCCC2)[C@@H]2C(=O)N(Cc3ccccc3)C(=O)[C@@H]21` gave SARS PLpro yeast 3.9%.
For CC(=O)N1CCc2cc(C(=O)CN3CCN(c4ccccc4F)CC3)ccc21 the results were SARS PLpro yeast 8.1%, NS1 function inh -4.3%, Pf growth 96h 6.8%, Shiga inhibitor 59.1* and Cycloheximide cs 21.1*.
`CN(CCCC1CCCC1)C(=O)c1cc(COc2ccc(F)c(F)c2)on1` gave SARS PLpro yeast 9.6%, NS1 function inh -11.4%, Pf growth 96h inconclusive, Shiga inhibitor 9.9, Pf growth 48h -6.9% and Cycloheximide cs 12.0.
For COc1ccc2nc(NC(=O)C3CCCN(S(=O)(=O)c4c(C)noc4C)C3)sc2c1 (stereo not drawn) the results were SARS PLpro yeast -3.0%, NS1 function inh -30.9%, Pf growth 96h 48.3%, Shiga inhibitor 13.2, Pf growth 48h inconclusive and Cycloheximide cs -2.6.
COc1ccccc1NC(=O)NNC(=O)c1cc2ccccc2cc1O was read as SARS PLpro yeast 3.2%, NS1 function inh 13.3%, Pf growth 96h 47.8%, Shiga inhibitor 101.1*, Pf growth 48h 19.5% and Cycloheximide cs 26.1*.
Screening O=C(Nc1ccc(Cl)cc1)OCc1cncs1 returned SARS PLpro yeast 4.2%, NS1 function inh -1.9%, Pf growth 96h 81.2%, Shiga inhibitor 120.5*, Pf growth 48h 41.5% and Cycloheximide cs 60.1*.

Screening results deposited in PubChem by National Center for Advancing Translational Sciences (NCATS).
